{"source": "the supplement of paper PMC8728848", "binders": {"B1": {"name": "CLEC5A (Homo sapiens), Q9NY25 (protein)", "chain": "MNWHMIISGLIVVVLKVVGMTLFLLYFPQIFNKSNDGFTTTRSYGTVSQIFGSSSPSPNGFITTRSYGTVCPKDWEFYQARCFFLSTSESSWNESRDFCKGKGSTLAIVNTPEKLKFLQDITDAEKYFIGLIYHREEKRWRWINNSVFNGNVTNQNQNFNCATIGLTKTFDAASCDISYRRICEKNAK"}}, "test_in_all_cases": "glycan array binding signal (z-score within array); higher = stronger binding", "settings_in_all_cases": "glycan notation: IUPAC condensed, linker removed", "key": {"[1]": {"molecular_target": "4d8dNeu5Ac(a2-3)Gal(b1-4)Glc", "outline": "(§1)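 Negative Z-scores can be read as non-binding. The Z-score is calculated within each array and then averaged across arrays of one protein sequence at different concentrations or buffers and across linkers. Arrays, 3228 in all, were curated from the Consortium for Functional Glycomics database and kept only where the protein sequence was available.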"}, "[2]": {"molecular_target": "4dNeu5Ac(a2-3)Gal(b1-4)Glc", "outline": "as §1"}, "[3]": {"molecular_target": "Fuc(a1-2)Gal(b1-3)GlcNAc(b1-2)Man(a1-3)[Fuc(a1-2)Gal(b1-3)GlcNAc(b1-2)Man(a1-6)]Man(b1-4)GlcNAc(b1-4)GlcNAc", "outline": "as §1"}, "[4]": {"molecular_target": "Fuc(a1-2)Gal(b1-3)[Fuc(a1-4)]GlcNAc(b1-2)Man(a1-3)[Fuc(a1-2)Gal(b1-3)[Fuc(a1-4)]GlcNAc(b1-2)Man(a1-3)]Man(b1-4)GlcNAc(b1-4)GlcNAc", "outline": "as §1"}, "[5]": {"molecular_target": "Fuc(a1-2)[Gal(a1-3)]Gal(b1-3)GlcNAc", "outline": "as §1"}, "[6]": {"molecular_target": "Fuc(a1-2)[Gal(a1-3)]Gal(b1-4)GlcNAc(b1-3)[Fuc(a1-2)[Gal(a1-3)]Gal(b1-4)GlcNAc(b1-6)]GalNAc", "outline": "as §1"}, "[7]": {"molecular_target": "Fuc(a1-2)[GalNAc(a1-3)]Gal(b1-4)GlcNAc(b1-2)Man(a1-3)[Fuc(a1-2)[GalNAc(a1-3)]Gal(b1-4)GlcNAc(b1-2)Man(a1-6)]Man(b1-4)GlcNAc(b1-4)[Fuc(a1-6)]GlcNAc", "outline": "as §1"}, "[8]": {"molecular_target": "Fuc(a1-2)[GalNAc(a1-3)]Gal(b1-4)GlcNAc(b1-3)Gal(b1-4)GlcNAc", "outline": "as §1"}, "[9]": {"molecular_target": "Fuc(a1-2)[GalNAc(a1-3)]Gal(b1-4)[Fuc(a1-3)]GlcNAc(b1-3)GalNAc", "outline": "as §1"}, "[10]": {"molecular_target": "Fuc(a1-3)[Gal(b1-4)]GlcNAc(b1-3)[Fuc(a1-2)]Gal(b1-4)Glc", "outline": "as §1"}, "Fuc(a1-4)GlcNAc": {"molecular_target": "Fuc(a1-4)GlcNAc", "outline": "as §1"}, "[11]": {"molecular_target": "Gal(b1-3)Gal(b1-4)GlcNAc(b1-2)Man(a1-3)[Gal(b1-3)Gal(b1-4)GlcNAc(b1-2)Man(a1-6)]Man(b1-4)GlcNAc(b1-4)GlcNAc", "outline": "as §1"}, "[12]": {"molecular_target": "Gal(b1-3)GlcNAc(a1-6)Gal(b1-4)GlcNAc", "outline": "as §1"}, "[13]": {"molecular_target": "Gal(b1-3)GlcNAc(b1-3)Gal(b1-4)Glc", "outline": "as §1"}, "[14]": {"molecular_target": "Gal(b1-3)GlcNAc(b1-3)Gal(b1-4)[Fuc(a1-3)]GlcNAc(b1-6)[Gal(b1-3)GlcNAc(b1-3)]Gal(b1-4)Glc", "outline": "as §1"}, "[15]": {"molecular_target": "Gal(b1-3)[Fuc(a1-4)]GlcNAc(b1-2)Man(a1-3)[Gal(b1-3)[Fuc(a1-4)]GlcNAc(b1-2)Man(a1-6)]Man(b1-4)GlcNAc(b1-4)GlcNAc", "outline": "as §1"}, "[16]": {"molecular_target": "Gal(b1-3)[Fuc(a1-4)]GlcNAc(b1-3)Gal(b1-4)[Fuc(a1-3)]GlcNAc", "outline": "as §1"}, "[17]": {"molecular_target": "Gal(b1-3)[Fuc(a1-4)]GlcNAc(b1-3)Gal(b1-4)[Fuc(a1-3)]GlcNAc(b1-6)[Gal(b1-3)[Fuc(a1-4)]GlcNAc(b1-3)]Gal(b1-4)Glc", "outline": "as §1"}, "[18]": {"molecular_target": "Gal(b1-3)[Neu5Ac(a2-6)]GalNAc", "outline": "as §1"}, "Gal(b1-4)Glc": {"molecular_target": "Gal(b1-4)Glc", "outline": "as §1"}, "[19]": {"molecular_target": "Gal(b1-4)GlcNAc(b1-2)Man(a1-6)[GlcNAc(b1-2)Man(a1-3)]Man(b1-4)GlcNAc(b1-4)[Fuc(a1-6)]GlcNAc", "outline": "as §1"}, "[20]": {"molecular_target": "Gal(b1-4)GlcNAc(b1-2)Man(a1-6)[Man(a1-3)]Man(b1-4)GlcNAc(b1-4)[Fuc(a1-6)]GlcNAc", "outline": "as §1"}, "[21]": {"molecular_target": "Gal(b1-4)GlcNAc(b1-3)Gal(b1-4)GlcNAc(b1-2)Man(a1-3)[Gal(b1-4)GlcNAc(b1-3)Gal(b1-4)GlcNAc(b1-2)Man(a1-6)]Man(b1-4)GlcNAc(b1-4)[Fuc(a1-6)]GlcNAc", "outline": "as §1"}, "[22]": {"molecular_target": "Gal(b1-4)GlcNAc(b1-3)Gal(b1-4)GlcNAc(b1-3)Gal(b1-4)GlcNAc", "outline": "as §1"}, "[23]": {"molecular_target": "Gal(b1-4)GlcNAc(b1-3)Gal(b1-4)GlcNAc(b1-3)Gal(b1-4)GlcNAc(b1-3)Gal(b1-4)GlcNAc(b1-2)Man(a1-3)[Gal(b1-4)GlcNAc(b1-3)Gal(b1-4)GlcNAc(b1-3)Gal(b1-4)GlcNAc(b1-3)Gal(b1-4)GlcNAc(b1-2)Man(a1-6)]Man(b1-4)GlcNAc(b1-4)[Fuc(a1-6)]GlcNAc", "outline": "as §1"}, "[24]": {"molecular_target": "Gal(b1-4)GlcNAc(b1-3)Gal(b1-4)GlcNAc(b1-3)Gal(b1-4)GlcNAc(b1-3)Gal(b1-4)GlcNAc(b1-3)Gal(b1-4)GlcNAc(b1-2)[Gal(b1-4)GlcNAc(b1-3)Gal(b1-4)GlcNAc(b1-3)Gal(b1-4)GlcNAc(b1-3)Gal(b1-4)GlcNAc(b1-3)Gal(b1-4)GlcNAc(b1-6)]Man(a1-6)[Gal(b1-4)GlcNAc(b1-3)Gal(b1-4)GlcNAc(b1-3)Gal(b1-4)GlcNAc(b1-3)Gal(b1-4)GlcNAc(b1-3)Gal(b1-4)GlcNAc(b1-2)Man(a1-3)]Man(b1-4)GlcNAc(b1-4)[Fuc(a1-6)]GlcNAc", "outline": "as §1"}, "[25]": {"molecular_target": "Gal(b1-4)GlcNAc(b1-3)[Fuc(a1-3)GlcNAc(b1-6)]Gal(b1-4)Glc", "outline": "as §1"}, "[26]": {"molecular_target": "Gal(b1-4)GlcNAc(b1-3)[Fuc(a1-3)[Gal(b1-4)]GlcNAc(b1-6)]Gal(b1-4)Glc", "outline": "as §1"}, "[27]": {"molecular_target": "Gal(b1-4)GlcNAc(b1-6)[Gal(b1-3)]GalNAc", "outline": "as §1"}, "[28]": {"molecular_target": "Gal3S(b1-3)[Fuc(a1-4)]GlcNAc", "outline": "as §1"}, "[29]": {"molecular_target": "GalNAc(a1-3)GalNAc(a1-3)Gal(a1-4)Gal(b1-4)GlcNAc", "outline": "as §1"}, "GalNAc(b1-4)Gal(b1-4)Glc": {"molecular_target": "GalNAc(b1-4)Gal(b1-4)Glc", "outline": "as §1"}, "GalNAc(b1-4)GlcNAc": {"molecular_target": "GalNAc(b1-4)GlcNAc", "outline": "as §1"}, "[30]": {"molecular_target": "GalNAc(b1-4)GlcNAc(b1-3)GalNAc(b1-4)GlcNAc", "outline": "as §1"}, "GalNAc3S(b1-4)GlcNAc": {"molecular_target": "GalNAc3S(b1-4)GlcNAc", "outline": "as §1"}, "[31]": {"molecular_target": "Glc(a1-3)Glc(a1-3)Man(a1-2)Man(a1-2)Man(a1-3)[Man(a1-3)[Man(a1-6)]Man(a1-6)]Man(b1-4)GlcNAc", "outline": "as §1"}, "[32]": {"molecular_target": "Glc(a1-4)Glc(a1-4)Glc(a1-4)Glc(a1-4)Glc(a1-4)Glc", "outline": "as §1"}, "Glc(a1-6)Glc": {"molecular_target": "Glc(a1-6)Glc", "outline": "as §1"}}, "note": "The full list was thinned out, with the strongest signals kept by preference.", "data": [{"binder": "B1", "values": [{"measurement": "glycan array binding signal (z-score)", "setting": "[1]", "value": -0.32}, {"measurement": "glycan array binding signal (z-score)", "setting": "[2]", "value": -0.32}, {"measurement": "glycan array binding signal (z-score)", "setting": "[3]", "value": 0.119}, {"measurement": "glycan array binding signal (z-score)", "setting": "[4]", "value": 0.282}, {"measurement": "glycan array binding signal (z-score)", "setting": "[5]", "value": -0.016}, {"measurement": "glycan array binding signal (z-score)", "setting": "[6]", "value": 2}, {"measurement": "glycan array binding signal (z-score)", "setting": "[7]", "value": 0.189}, {"measurement": "glycan array binding signal (z-score)", "setting": "[8]", "value": 0.56}, {"measurement": "glycan array binding signal (z-score)", "setting": "[9]", "value": 2.38}, {"measurement": "glycan array binding signal (z-score)", "setting": "[10]", "value": -0.32}, {"measurement": "glycan array binding signal (z-score)", "setting": "Fuc(a1-4)GlcNAc", "value": 11.1}, {"measurement": "glycan array binding signal (z-score)", "setting": "[11]", "value": 2.62}, {"measurement": "glycan array binding signal (z-score)", "setting": "[12]", "value": -0.327}, {"measurement": "glycan array binding signal (z-score)", "setting": "[13]", "value": -0.282}, {"measurement": "glycan array binding signal (z-score)", "setting": "[14]", "value": -0.154}, {"measurement": "glycan array binding signal (z-score)", "setting": "[15]", "value": 1.69}, {"measurement": "glycan array binding signal (z-score)", "setting": "[16]", "value": -0.037}, {"measurement": "glycan array binding signal (z-score)", "setting": "[17]", "value": -0.32}, {"measurement": "glycan array binding signal (z-score)", "setting": "[18]", "value": -0.023}, {"measurement": "glycan array binding signal (z-score)", "setting": "Gal(b1-4)Glc", "value": -0.243}, {"measurement": "glycan array binding signal (z-score)", "setting": "[19]", "value": -0.031}, {"measurement": "glycan array binding signal (z-score)", "setting": "[20]", "value": 4.98}, {"measurement": "glycan array binding signal (z-score)", "setting": "[21]", "value": 0.05}, {"measurement": "glycan array binding signal (z-score)", "setting": "[22]", "value": 0.076}, {"measurement": "glycan array binding signal (z-score)", "setting": "[23]", "value": 1.88}, {"measurement": "glycan array binding signal (z-score)", "setting": "[24]", "value": 0.25}, {"measurement": "glycan array binding signal (z-score)", "setting": "[25]", "value": -0.199}, {"measurement": "glycan array binding signal (z-score)", "setting": "[26]", "value": -0.031}, {"measurement": "glycan array binding signal (z-score)", "setting": "[27]", "value": -0.196}, {"measurement": "glycan array binding signal (z-score)", "setting": "[28]", "value": 0.015}, {"measurement": "glycan array binding signal (z-score)", "setting": "[29]", "value": -0.892}, {"measurement": "glycan array binding signal (z-score)", "setting": "GalNAc(b1-4)Gal(b1-4)Glc", "value": -0.144}, {"measurement": "glycan array binding signal (z-score)", "setting": "GalNAc(b1-4)GlcNAc", "value": -0.135}, {"measurement": "glycan array binding signal (z-score)", "setting": "[30]", "value": -0.136}, {"measurement": "glycan array binding signal (z-score)", "setting": "GalNAc3S(b1-4)GlcNAc", "value": -0.162}, {"measurement": "glycan array binding signal (z-score)", "setting": "[31]", "value": -0.32}, {"measurement": "glycan array binding signal (z-score)", "setting": "[32]", "value": 1.32}, {"measurement": "glycan array binding signal (z-score)", "setting": "Glc(a1-6)Glc", "value": 1.7}]}]}
